PubChem BioAssay (NCI)
About 79,000 compounds went through this panel and 15% of them were active in at least one assay; those are over-represented in the sample as a whole. Unmarked numbers belong to inactive results. The source made the active and inactive calls. Rule as the data show it: active = growth inhibition above about 70%; inactive = the rest.

Tests used:
[1] = NCI Yeast Anticancer Drug Screen. Data for the rad52 strain (AID 147);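 also: 0% = growth of vehicle-treated control cultures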; conditions: S. cerevisiae rad52 mutant growth inhibition, hits give high values
In short: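 Genetically altered yeast (DNA damage repair defect) treated with compound; inhibition calculated relative to vehicle.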

[2] = NCI Yeast Anticancer Drug Screen. Data for the wt1 strain (AID 149);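 also: 0% = growth of vehicle-treated wt1 cultures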; conditions: S. cerevisiae wt1 strain (SPY 50644) growth inhibition, hits give high values
In short: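 Vehicle-normalised growth inhibition; strain wt1; compound exposure.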

[3] = NCI Yeast Anticancer Drug Screen. Data for the rad50EPP+ strain (AID 151);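 also: 0% = growth of vehicle-treated control cultures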; conditions: S. cerevisiae rad50 mutant strain, hits give high values
In short: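 Strain rad50EPP+; compound exposure; % growth inhibition vs vehicle.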

[4] = NCI Yeast Anticancer Drug Screen. Data for the rad50 strain (AID 155);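 also: 0% = growth of vehicle-only cultures of the same strain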; conditions: S. cerevisiae rad50 strain growth inhibition, hits give high values
In short: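 A DNA repair-deficient yeast mutant serves as the test organism; compound-induced growth inhibition is calculated against vehicle-treated cells.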

[5] = NCI Yeast Anticancer Drug Screen. Data for the mec2-1 strain (AID 157); conditions: S. cerevisiae mec2-1 strain, hits give high values
In short: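 Cells of the genetically defined mec2-1 yeast strain are incubated with test compound. Inhibition of growth is calculated against vehicle-treated controls.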

[6] = NCI Yeast Anticancer Drug Screen. Data for the rad14 strain (AID 159);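 also: 0% = growth of vehicle-treated control cultures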; conditions: S. cerevisiae rad14 strain growth inhibition, hits give high values
In short: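 Vehicle-treated cultures served as the baseline for growth inhibition of a DNA repair-mutant yeast strain exposed to each compound.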

[7] = NCI Yeast Anticancer Drug Screen. Data for the sgs1 mgt1 strain (AID 161);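 also: 0% = growth of cultures given vehicle only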; conditions: S. cerevisiae sgs1 mgt1 strain, hits give high values
In short: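 Read-out: growth inhibition vs vehicle controls. Cells: mutant yeast strain deficient in DNA damage repair.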

[8] = NCI Yeast Anticancer Drug Screen. Data for the CLN2oe strain (AID 163);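 also: 0% = growth of vehicle-only control cultures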; conditions: S. cerevisiae CLN2oe strain, hits give high values
In short: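 Strain altered in cell-cycle control, incubated with compound; growth compared to solvent-treated controls.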

[9] = NCI Yeast Anticancer Drug Screen. Data for the cln2 rad14 strain (AID 165);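 also: 0% = growth equal to vehicle treated cultures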; conditions: S. cerevisiae cln2 rad14 strain, hits give high values
In short: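 The screen exposed genetically defined yeast (cln2 rad14) to test compounds and scored growth inhibition relative to vehicle-treated controls.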

[10] = NCI Yeast Anticancer Drug Screen. Data for the bub3 strain (AID 167); conditions: S. cerevisiae bub3 mutant strain, hits give high values
In short: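 Inhibition values come from growth of compound-treated mutant yeast normalised to vehicle-treated controls.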

[11] = NCI Yeast Anticancer Drug Screen. Data for the wt2 strain (AID 169);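 also: 0% = growth of vehicle-treated yeast cultures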; conditions: S. cerevisiae wt2 strain growth inhibition, hits give high values
In short: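 Steps: yeast strain treated with compound; growth recorded; inhibition calculated relative to cultures given vehicle alone.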

[12] = NCI Yeast Anticancer Drug Screen. Data for the mlh1 strain (AID 171);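 also: 0% = growth of vehicle-treated control cultures of the same strain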; conditions: S. cerevisiae mlh1 strain growth inhibition, hits give high values
In short: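 Yeast screen: mutant strain plus compound, growth scored against vehicle control wells.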

[13] = NCI Yeast Anticancer Drug Screen. Data for the sgs1 strain (AID 173);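 also: 0% = growth of vehicle-only control cultures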; conditions: S. cerevisiae sgs1 mutant, hits give high values
In short: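 Inhibition of yeast growth served as the measure. The mutant strain was treated with each compound, and growth was normalised to cultures receiving vehicle alone.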

[14] = NCI Yeast Anticancer Drug Screen. Data for the mlh1 rad18 strain (AID 175); conditions: S. cerevisiae mlh1 rad18 strain growth inhibition, hits give high values
In short: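 Compound-treated yeast growth, normalised to vehicle controls. Strain bears defined DNA repair mutations.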

[15] = NCI Yeast Anticancer Drug Screen. Data for the rad18 strain (AID 177); conditions: S. cerevisiae rad18 mutant growth inhibition, hits give high values
In short: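 Inhibition values reflect reduced yeast growth compared with vehicle-treated controls, using a strain engineered with a DNA damage repair defect.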

[16] = at 5.0 µM (retest, dose inferred, filed as 0.5)
[17] = at 50.0 µM (retest, dose inferred, filed as 5.0)

SMILES: Nc1cc(S(N)(=O)=O)ccc1SSc1ccc(S(N)(=O)=O)cc1N
- growth inhibition ([1]; at 1.2 µM): 1%
- growth inhibition ([1]; at 3.7 µM): 10%
- growth inhibition ([1]; at 11.0 µM): 21%
- growth inhibition ([1]; at 33.0 µM): 50%
- growth inhibition ([1]; at 100.0 µM): 81% (active)
- growth inhibition ([2]; at 1.2 µM): 1%
- growth inhibition ([2]; at 3.7 µM): -2%
- growth inhibition ([2]; at 11.0 µM): 0%
- growth inhibition ([2]; at 33.0 µM): 12%
- growth inhibition ([2]; at 100.0 µM): 51%
- growth inhibition ([3]; at 1.2 µM): -2%
- growth inhibition ([3]; at 3.7 µM): 2%
- growth inhibition ([3]; at 11.0 µM): 19%
- growth inhibition ([3]; at 33.0 µM): 79% (active)
- growth inhibition ([3]; at 100.0 µM): 93% (active)
- growth inhibition ([4]; at 1.2 µM): 5%
- growth inhibition ([4]; at 3.7 µM): 8%
- growth inhibition [4, 16]: 13%
- growth inhibition ([4]; at 11.0 µM): 22%
- growth inhibition ([4]; at 33.0 µM): 33%
- growth inhibition [4, 17]: 52%
- growth inhibition ([4]; at 50.0 µM): 71.6% (active)
- growth inhibition ([4]; at 100.0 µM): 71% (active)
- growth inhibition ([5]; at 1.2 µM): 1%
- growth inhibition ([5]; at 3.7 µM): 5%
- growth inhibition [5, 16]: 9%
- growth inhibition ([5]; at 11.0 µM): 12%
- growth inhibition ([5]; at 33.0 µM): 29%
- growth inhibition [5, 17]: 10%
- growth inhibition ([5]; at 50.0 µM): 41.1%
- growth inhibition ([5]; at 100.0 µM): 63%
- growth inhibition ([6]; at 1.2 µM): 1%
- growth inhibition ([6]; at 3.7 µM): -7%
- growth inhibition ([6]; at 11.0 µM): 3%
- growth inhibition ([6]; at 33.0 µM): 12%
- growth inhibition ([6]; at 100.0 µM): 89% (active)
- growth inhibition [7, 16]: -7%
- growth inhibition [7, 17]: 55%
- growth inhibition ([7]; at 50.0 µM): 56.6%
- growth inhibition ([8]; at 1.2 µM): 1%
- growth inhibition ([8]; at 3.7 µM): -1%
- growth inhibition ([8]; at 11.0 µM): 2%
- growth inhibition ([8]; at 33.0 µM): 13%
- growth inhibition ([8]; at 100.0 µM): 49%
- growth inhibition [9, 16]: 16%
- growth inhibition [9, 17]: 0%
- growth inhibition ([9]; at 50.0 µM): 21.7%
- growth inhibition ([10]; at 1.2 µM): -1%
- growth inhibition ([10]; at 3.7 µM): 3%
- growth inhibition [10, 16]: -21%
- growth inhibition ([10]; at 11.0 µM): 9%
- growth inhibition ([10]; at 33.0 µM): 21%
- growth inhibition [10, 17]: 12%
- growth inhibition ([10]; at 50.0 µM): 62.3%
- growth inhibition ([10]; at 100.0 µM): 67%
- growth inhibition ([11]; at 1.2 µM): -1%
- growth inhibition ([11]; at 3.7 µM): -1%
- growth inhibition ([11]; at 11.0 µM): 4%
- growth inhibition ([11]; at 33.0 µM): 27%
- growth inhibition ([11]; at 100.0 µM): 54%
- growth inhibition ([12]; at 1.2 µM): 4%
- growth inhibition ([12]; at 3.7 µM): 4%
- growth inhibition ([12]; at 11.0 µM): 12%
- growth inhibition ([12]; at 33.0 µM): 28%
- growth inhibition ([12]; at 100.0 µM): 75% (active)
- growth inhibition ([13]; at 1.2 µM): 2%
- growth inhibition ([13]; at 3.7 µM): 9%
- growth inhibition ([13]; at 11.0 µM): 26%
- growth inhibition ([13]; at 33.0 µM): 53%
- growth inhibition ([13]; at 100.0 µM): 82% (active)
- growth inhibition [14, 16]: 5%
- growth inhibition [14, 17]: 31%
- growth inhibition ([14]; at 50.0 µM): 73% (active)
- growth inhibition ([15]; at 1.2 µM): -14%
- growth inhibition ([15]; at 3.7 µM): 7%
- growth inhibition ([15]; at 11.0 µM): 28%
- growth inhibition ([15]; at 33.0 µM): 52%
- growth inhibition ([15]; at 100.0 µM): 78% (active)

SMILES: NC(=O)N1c2ccccc2C=Cc2ccccc21
- growth inhibition ([1]; at 1.2 µM): -35%
- growth inhibition ([1]; at 3.7 µM): -36%
- growth inhibition ([1]; at 11.0 µM): -38%
- growth inhibition ([1]; at 33.0 µM): -49%
- growth inhibition ([1]; at 100.0 µM): -41%
- growth inhibition ([2]; at 1.2 µM): -20%
- growth inhibition ([2]; at 3.7 µM): -16%
- growth inhibition ([2]; at 11.0 µM): -24%
- growth inhibition ([2]; at 33.0 µM): -24%
- growth inhibition ([2]; at 100.0 µM): -44%
- growth inhibition ([3]; at 1.2 µM): -49%
- growth inhibition ([3]; at 3.7 µM): -73%
- growth inhibition ([3]; at 11.0 µM): -63%
- growth inhibition ([3]; at 33.0 µM): -91%
- growth inhibition ([3]; at 100.0 µM): -65%
- growth inhibition ([4]; at 1.2 µM): -39%
- growth inhibition ([4]; at 3.7 µM): -14%
- growth inhibition [4, 16]: 60%
- growth inhibition ([4]; at 11.0 µM): -24%
- growth inhibition ([4]; at 33.0 µM): -42%
- growth inhibition [4, 17]: 99% (active)
- growth inhibition ([4]; at 50.0 µM): -5.55%
- growth inhibition ([4]; at 100.0 µM): -53%
- growth inhibition ([5]; at 1.2 µM): -63%
- growth inhibition ([5]; at 3.7 µM): -55%
- growth inhibition [5, 16]: 63%
- growth inhibition ([5]; at 11.0 µM): -55%
- growth inhibition ([5]; at 33.0 µM): -69%
- growth inhibition [5, 17]: 98% (active)
- growth inhibition ([5]; at 50.0 µM): -3.4%
